# Test results from PubChem BioAssay (Tox21).
# Inconclusive results are not listed. Calls of active or inactive are those of the source. Calls follow the shape of the dose curve; as a rule, active = well fitted inhibition curve with a large enough effect in the repeat runs; inconclusive = weak or mixed curves; inactive = flat fitted curve, though single readings scatter.
# Test: qHTS assay to identify small molecule HDAC inhibitors (AID 1259364); also: nearly all actives have a fitted effect of over 45% in size; as to activity change, negative = inhibition: top concentration of the series differs between compounds
# Settings: HCT-116 HDAC-Glo I/II luminescence, 2 h; series mostly up to 92.4 µM; activity change, negative = inhibition: at the top concentration
# Excerpt: U.S. Tox21 Program National Center for Advancing Translational Sciences [NCATS] NIH Chemical Genomics Center [NCGC] U.S. Environmental Protection Agency [EPA] National Institutes of Environmental Health Sciences [NIEHS] National Toxicology Program [NTP] U.S. Food and Drug Administration [FDA] Tox21 Assay Overview: Histone deacetylases (HDACs) are a group of epigenetic enzymes that regulate gene expression by histone deacetylation. HDACs are capable of introducing epigenetic modifications and such aberrations contribute to the onset and progression of several human diseases, thus making HDACs a popular therapeutic target. For identifying endogenous class I/II HDAC inhibitors a homogenous, luminogenic HDAC I/II cell based assay was used to measure the relative activity of class I and II HDACs from cells. Wild type HCT-116 cells were used to screen Tox21 libraries for identifying class I/II HDAC inhibitors.
# Tox21 Assay Protocol Summary: HCT-116 cells were dispensed at 1,500 per well in 5uL of culture medium into white solid bottom 1536-well plates (Greiner Bio-One, Monroe, NC) using a Multidrop Combi (Thermo Scientific, Waltham, MA) dispenser. The assay plates were incubated at 37 C and 5% CO2 for an overnight, and then 23nL of compounds dissolved in DMSO and positive control were transferred using a Pintool station (Wako, San Diego, CA). The assay plates were incubated at 37C and 5% CO2 for 2hr. After compound treatment, 4uL of HDAC-Glo reagent (Promega Corporation, Madison, WI) was added to each well of the assay plates using Flying Reagent Dispenser (FRD, Aurora Discovery, San Diego, CA) and incubated the assay plates at room temperature for 30min. The luminescence signal was quantified using a ViewLux plate reader (Perkin Elmer, Shelton, CT).
# % is scaled to controls: 0 for no effect and ±100 for the full control effect; potency is read from the fitted curve at half-maximal effect.
Compound,"activity change, negative = inhibition",Potency
COc1ccccc1OCC1CNC(=O)O1 (stereo not given),-0.341% [at 42.5 µM] (inactive),
c1ccc(CCc2ccccc2)cc1,-12% (inactive),
N[C@H](C(=O)O)[C@@H](O)c1ccc(O)c(O)c1,13.4% [at 42.5 µM] (inactive),
CCCCCCCCN1CCCC1=O,-7% (inactive),
O=C(O)Cc1csc(-c2ccc(Cl)cc2)n1,-23% [at 42.5 µM] (inactive),
CN1[C@@H]2CC[C@H]1CC(OC(=O)C(O)c1ccccc1)C2 (stereo not given in full),8.71% [at 42.5 µM] (inactive),
O=C1CCCCCCCCCCCCCCO1,3.19% (inactive),
CC(C)(C)OC(=O)c1cccc(N)c1,-13.9% (inactive),
CCC1C(=O)OCC1Cc1cncn1C (stereo not given),-2.83% [at 42.5 µM] (inactive),
CO[C@@]1(NC(=O)CSC[C@@H](N)C(=O)O)C(=O)N2C(C(=O)O)=C(CSc3nnnn3C)CS[C@@H]21,-1.39% [at 42.5 µM] (inactive),
CCCCCC(=O)OCCc1ccccc1,0.728% (inactive),
C[C@@H]1C[C@H]2[C@@H]3C[C@H](F)C4=CC(=O)C(Cl)=C[C@]4(C)[C@@]3(F)[C@@H](O)C[C@]2(C)[C@@]1(O)C(=O)CO,1.63% [at 42.5 µM] (inactive),
CCC(C)(CN(C)C)OC(=O)c1ccccc1 (stereo not given),0.0197% [at 42.5 µM] (inactive),
C[C@H]1[C@H](NC(=O)/C(=N/OC(C)(C)C(=O)O)c2csc(N)n2)C(=O)N1S(=O)(=O)O (stereo in doubt),-10.8% [at 42.5 µM] (inactive),
CC(C#N)(CCC(=O)O)N=NC(C)(C#N)CCC(=O)O (stereo not given),3.54% (inactive),
Cc1ccc(-c2ccccc2C#N)cc1,-14.5% [at 42.5 µM] (inactive),
C=CC(C)(CCC=C(C)C)OC(=O)CC (stereo not given),-4.47% (inactive),
CC(=O)O[C@@]12CO[C@@H]1C[C@H](O)[C@@]1(C)C(=O)[C@H](O)C3=C(C)[C@@H](OC(=O)[C@H](O)[C@@H](NC(=O)OC(C)(C)C)c4ccccc4)C[C@@](O)([C@@H](OC(=O)c4ccccc4)[C@H]21)C3(C)C,0.3% [at 42.5 µM] (inactive),
COc1ccc2cc1Oc1cc3c(cc1OC)CC[N+](C)(C)[C@H]3Cc1ccc(cc1)Oc1c(OC)c(OC)cc3c1[C@@H](C2)[N+](C)(C)CC3,-13.8% [at 42.5 µM] (inactive),
CC(=O)Nc1ccc(OCC(O)CNC(C)C)cc1 (stereo not given),2.44% [at 42.5 µM] (inactive),

Compound,"activity change, negative = inhibition",Potency
CC(=O)NC(=O)c1ccccc1O,-10.8% [at 42.5 µM] (inactive),
CCOC(=O)COc1cc(-n2ncc(C(F)(F)F)c(C)c2=O)c(F)cc1Cl,-13.6% (inactive),
CCOCC(C)O (stereo not given),-7.22% (inactive),
CC[N+](CC)(CC)CCOc1cccc(OCC[N+](CC)(CC)CC)c1OCC[N+](CC)(CC)CC,-7.16% [at 42.5 µM] (inactive),
NC(=O)Cc1cccc2ccccc12,-1.82% (inactive),
CCCCCCC#CC(=O)OC,7.43% (inactive),
O=C(O)CCCC[P+](c1ccccc1)(c1ccccc1)c1ccccc1,-0.232% [at 42.5 µM] (inactive),
CN1CCN(c2cc3c(nn2)Oc2ccccc2N3C)CC1,,4.61 µM (active)
Clc1cc(Cl)cc(Cl)c1,5.27% (inactive),
C=C(C)C(=O)OCC1CCCO1 (stereo not given),2.09% (inactive),
CCCn1cc[n+](C)c1C,4.61% (inactive),
O=C(c1ccccc1O)c1ccccc1O,-5.8% (inactive),
CCCC(C)C(=O)OCC (stereo not given),-3.73% (inactive),
CCC(C(=O)NC(=O)NC(C)=O)c1ccccc1 (stereo not given),9.98% [at 42.5 µM] (inactive),
N[C@@H](CCC(=O)O)C(=O)O,1.33% (inactive),
CC(C)CCCO,7.35% (inactive),
CCCCc1nc(Cl)c(CO)n1Cc1ccc(-c2ccccc2-c2nn[nH]n2)cc1,-3.12% [at 42.5 µM] (inactive),
CCCOC(=O)CC,-1.47% (inactive),
CC1(C)OC[C@@H](COC(=O)CCc2ccc(OC[C@@H](O)CNCCNC(=O)N3CCOCC3)cc2)O1,0.528% [at 42.5 µM] (inactive),
O=S(=O)(O)c1cc(O)c(O)c(S(=O)(=O)O)c1,1.45% (inactive),
